Source: PubChem
The list is not random: actives were taken first. Their share in the collection is about 3.7%.
ATXN2 expr inh: reduces ATXN2 reporter expression in HEK-293 cells | 360,000 compounds, 0.72% hits | Potency, µM (doses to about 57 µM), without a hit: top-dose activity change, negative = inhibition, most hits filed as inhibitors | HEK-293 ATXN2-luciferase reporter, luminescence, 24 h; further: on the % scale 0 is the no-effect control and ±100 the full control effect; nearly all actives have a fitted effect of over 55% in size
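ATXN2-luciferase reporter cells (luciferase flanked by upstream and downstream ATXN2 gene portions) were treated 24 h at 37 °C with compounds at up to 57 uM. SteadyGlo luminescence gave expression; GF-AFC fluorescence gave viability.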
S2 tox: cell viability loss in ATXN counter-screen | 400,000 compounds, 0.49% hits | Potency, µM (highest dose often 56.7 µM), most hits filed as cytotoxic | S2 cells (HEK-293 line with an ATXN2-luciferase reporter) viability, CellTiter-Fluor protease fluorescence, 24 h; further: nearly all actives have a fitted effect of over 40% in size
TGFb inhibitor: TGF-b pathway inhibition; HepG2 CAGA-GFP TGF-b/SMAD3 reporter, GFP fluorescence, 18 h; TGF-beta stimulated, 500 pg/mL final; Potency, µM (highest dose often 46.1 µM), for the others: at the top dose activity, negative = inhibition, usual class: inhibitors; 410,000 compounds, 1.2% hits; AID 588855; further: on the % scale 0 is the no-effect control and ±100 the full control effect; nearly all actives have a fitted effect of over 65% in size
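Inhibition of TGF-beta-driven CAGA-GFP reporter expression in HEPG2 cells is measured by cellular GFP fluorescence after 18 h stimulation with 500 pg/mL recombinant TGF-beta in 1% FBS medium at 37 degrees C.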
HepG2 tox: counter-screen for TGF-b inhibitors: cytotoxicity in HepG2 cells. 410,000 compounds, 0.76% hits. Potency, µM (titrated, usually from 46.1 µM), for inactives: at the top dose activity change, negative = cytotoxicity, hits mostly cytotoxic. AID 588856. HepG2 CAGA-GFP viability, ATP luminescence, 18 h
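CellTiter-Glo luminescence gave cytotoxicity after 18 hours at 37 degrees C. The cells were HepG2 CAGA-GFP in 1% FBS DMEM, stimulated with 500 pg/mL TGF-beta after compound addition. %Activity was normalised to no-cell wells (complete cell-killing) and DMSO (no toxicity), and curves were fitted and classified.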
GLP1R inv ag: inverse agonists of human GLP-1 receptor; Potency, µM (top dose mostly 38.3 µM), for the others: at the top dose activity change, negative = inhibition, hits mostly inhibitors; AID 624417; HEK293 GLP-1R CRE-luciferase, luminescence, 24 h; GLP-1R form is constitutively active; 410,000 compounds, 1.6% hits; further: on the % scale 0 is the no-effect control and ±100 the full control effect; nearly all actives have a fitted effect of over 55% in size
Target sequence (P43220 whole entry, looked up): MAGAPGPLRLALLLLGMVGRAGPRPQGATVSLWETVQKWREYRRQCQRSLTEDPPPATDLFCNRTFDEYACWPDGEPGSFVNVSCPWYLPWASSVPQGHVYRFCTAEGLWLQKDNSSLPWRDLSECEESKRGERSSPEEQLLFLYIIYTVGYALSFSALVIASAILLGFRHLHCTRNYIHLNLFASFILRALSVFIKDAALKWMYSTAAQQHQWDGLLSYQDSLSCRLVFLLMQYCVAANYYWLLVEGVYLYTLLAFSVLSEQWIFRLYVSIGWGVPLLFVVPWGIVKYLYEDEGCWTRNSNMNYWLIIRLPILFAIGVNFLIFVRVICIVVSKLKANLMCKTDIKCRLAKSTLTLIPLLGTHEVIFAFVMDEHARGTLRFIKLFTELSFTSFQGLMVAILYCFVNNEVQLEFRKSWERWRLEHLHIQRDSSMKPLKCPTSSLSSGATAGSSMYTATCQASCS
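HEK293 cells stably co-expressing constitutively active GLP-1R and a cAMP-responsive luciferase reporter were seeded in DMEM with 10% Nu serum, given compounds after 12 h, and incubated 24 h at 37 deg C. Luminescence was then read.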
GLP1R ag: agonists of human GLP-1 receptor; Potency, µM (top dose mostly 45.6 µM), for inactives: at the top dose activation, actives largely listed as activators; 380,000 compounds, 0.007% hits; HEK293 GLP-1R CRE-luciferase, luminescence, 4-6 h; cells express a hypersensitive GLP-1R form; P43220; further: % of control where 0% means no effect
* marks the source's active call; other numbers are inactive results; i = inactive; ? = inconclusive; . = no result shown; ! = not confirmed by another sample; [ ] = another dose, or the depositor's remark. The call rests on the fitted dose curve; in most records, active means well fitted curve in the direction sought with a large enough effect; inconclusive means small, poorly fitted or top-dose-only effect, or another doubt; inactive means no such curve, though single readings can be large; an effect the other way counts as inactive or inconclusive. Potency means the concentration at half of the fitted maximal effect.

SMILES | ATXN2 expr inh | S2 tox | TGFb inhibitor | HepG2 tox | GLP1R inv ag | GLP1R ag
CCOc1ccc(-c2c(C)n(-c3ccc(OCC)cc3)c3[n+]2CCCCC3)cc1 | ? | i | 1µM* | -18% | ? | -2%
COc1ccc(C(=O)Nc2ccc(-c3cc(C(F)(F)F)nn3-c3ccccc3)cc2)cc1OC | ? | i | 9% | -20% | ? | .
Cc1cnc(C)c(Nc2nc(C(N)Cc3ccc(C(F)(F)F)cc3)cs2)n1 (configuration not stated) | ? | ? | ? | -109% | ? | -15%
COc1cc(CN2CCc3nc(N4CCN(c5ccccn5)CC4)ncc3C2)cc(OC)c1OC | ? | ? | -31% | -28% | -17% | .
CN(C)C1(c2nnnn2-c2ccc(Cl)cc2)CCCCC1 | -13% | i | -12% | -6% | ? | 9%
CCc1ccc(NP(=O)(Oc2ccccc2F)Oc2ccccc2F)cc1 | 1% | i | 18µM* | -104% | ? | 8%
COC(=O)C1=C(c2cccc(OCc3ccccc3)c2)C[C@@H]2CC[C@H]1N2C(=O)NC1CCN(Cc2ccccc2)CC1 | ? | . | ? | 13µM* | ? | 3%
CCOC(=O)c1c(-n2c(C)cc(C=C3C(=O)NC(=O)NC3=O)c2C)sc2c1CCCC2 | ? | i | -14% | -18% | -5% | -7%
C[n+]1c(-c2ccccc2)c2cc(N)ccc2c2ccc(N)cc21 | 7.1µM* | 16µM* | 4.5µM* | -17% | 1.8µM* | -3%
CN1CCN(Cc2nc3ccccc3n2C)CC1 | 2% | ? | 1% | -2% | -12% | -7%
O=c1[nH]c2ccccc2n1C1CCN(C(c2ccccc2)c2nnnn2-c2ccc3c(c2)OCCO3)CC1 (configuration not stated) | ? | . | ? | 10% | ? | -4%
COc1ccc(-n2nnnc2C(c2cccs2)N2CCC(n3c(=O)[nH]c4ccccc43)CC2)cc1 (configuration not stated) | ? | ? | ? | -3% | ? | -4%
Oc1ccc(-c2cccnc2)cc1CNC1CN2CCC1CC2 (configuration not stated) | . | i | . | . | . | .
Cn1c(NN=O)nc2ccccc21 | ? | 14µM* | ? | -25% | 4.5µM* | 13%
CC(=O)[C@H]1CCC2C3CC[C@H]4C[C@@H](O)CC[C@]4(C)C3CC[C@@]21C (some centres not stated) | 4% | i | -3% | -3% | 0% | -3%
COc1ccc(C2CN(C)CC2C(=O)c2ccc(C)cc2)cc1Cl (configuration not stated) | -17% | i | 6% | -25% | 10µM* | 12%
Clc1ccc([C@H](Cn2ccnc2)OCc2csc3c(Cl)cccc23)c(Cl)c1 | . | . | . | . | . | -4%[19.8 µM]
CCOc1ccccc1NC(=O)NCc1ccc2c(c1)CCN2C(=O)c1ccccc1 | . | . | ? | -17% | -19% | .
CN1CCC(N(C)c2nc(-c3ccc([N+](=O)[O-])cc3)nc3ccccc23)CC1 | -16% | i | ? | -123% | 0% | -32%
Cc1ccc(C)c(S(=O)(=O)Nc2ccc3c(c2)CCCN3C(=O)c2cccs2)c1 | ? | . | 11µM* | -20% | ? | .
CCOC(=O)[C@]12Cc3cc(OC)ccc3[C@H]1N(C1CCCCC1)C(=O)c1ccccc12 | 4.5µM* | 7.1µM* | . | . | 2.5µM* | -11%
COc1ccc(C(=O)Nc2nnc(S(=O)(=O)N(CC(C)C)c3ccc(C)cc3)s2)cc1OC | . | . | ? | -1% | 12% | .
CCC1(CCC(C)C)C(=O)NC(=O)NC1=O | 5%[116 µM] | i | . | . | . | -6%[96 µM]
O=P(Nc1cccc(Cl)c1)(Oc1ccccc1)Oc1ccccc1 | -7% | ? | ? | -41% | 8.9µM* | 3%
Nc1ccccc1C(=O)OCC(O)CO (configuration not stated) | 7% | i | . | . | . | .
SMILES | ATXN2 expr inh | S2 tox | TGFb inhibitor | HepG2 tox | GLP1R inv ag | GLP1R ag
CCCCCCOc1ccc(CN2CCN(C)CC2)cc1 | ? | i | 39% | -47% | 3.2µM* | -10%
CC(Cc1ccc2c(c1)OCO2)NO (configuration not stated) | -22%[116 µM] | i | . | . | . | 1%[110 µM]
CCC(C(=O)Nc1ccccc1C(=O)OC)n1nc(C)c2c(C)n(-c3ccc(C)cc3)nc2c1=O (configuration not stated) | . | . | 11µM* | -15% | -1% | .
CCOc1ccc(N2C(=O)/C(=C/c3ccco3)C(=O)NC2=S)cc1 | . | i | ? | -47% | -22% | -6%
CC1OC(OC2C(O)CC(OC3C(O)CC(OC4CCC5(C)C(CCC6C5CCC5(C)C(C7=CC(=O)OC7)C(O)CC65O)C4)OC3C)OC2C)CC(O)C1O (configuration not stated) | 0.32µM* | ? | ? | -44% | ? | -3%
COc1cccc(CN(C)C[C@@H]2OCc3ccccc3-c3c(n(C)c4ccccc34)C(=O)N([C@@H](C)CO)C[C@H]2C)c1 | ? | 28µM* | ? | 20µM* | 10µM* | -3%
N[C@@H](Cc1ccc(N(CCCl)CCCl)cc1)C(=O)O | 5.4µM*! | ? | 33% | -1% | ? | 0%
CCOc1ccc(N2C(=O)/C(=C\c3cccs3)C(=O)NC2=S)cc1 | 32µM* | 35µM* | ? | -33% | 19% | 0%
COP(=S)(OC)Oc1cc(Cl)c(Cl)cc1Cl | 31% | i | . | . | . | -1%
CCC1(c2cnc[nH]2)Cc2ccccc2C1 | 1% | i | . | . | . | -1%
Cc1cccc(NC(=O)Cn2c(=O)oc3cc(S(=O)(=O)NCc4ccccc4)ccc32)c1 | -3% | i | -35% | -31% | -19% | .
CCOc1ccc(S(=O)(=O)N(CC(=O)NCCc2ccc(OC)c(OC)c2)c2ccccc2)cc1 | 5% | i | ? | -12% | ? | 2%
CC(=O)OC1CC2(O)C3CCC4CC(O)CCC4(C)C3CCC2(C)C1C1=CC(=O)OC1 (configuration not stated) | 0.32µM* | ? | 2µM* | -44% | ? | -5%
CCOc1ccc(S(=O)(=O)NCCc2sc3nc(-c4ccc(C)cc4)nn3c2C)cc1 | . | . | 14µM* | 0% | 5% | .
CN1CC(C(=O)c2ccc(Cl)cc2)C(c2ccc(Cl)cc2Cl)C1 (configuration not stated) | -20% | i | -26% | -32% | 8.9µM* | 9%
